Data from PubChem BioAssay (EPA / NIEHS).
The source made the active and inactive calls. The calls were made as follows: active = hit-call score of the fitted dose curve at least 0.9, where 1 is the maximum; inactive = score below 0.9.

These compounds were tested on matrix metalloproteinase-10 (MMP10), MMP10 (gene 4319) (assay: LTEA_HepaRG_MMP10: Life Technologies and Expression Analysis (LTEA) Assay for matrix metalloproteinase-10 (MMP10) using HepaRG (AID 2283517)). Settings: mRNA level, 48 h; actives raise or lower the signal.
Procedure: LTEA_HepaRG is a cell based, multiplexed-readout assay that uses HepaRG, a human liver cell line, with measurements taken at 48 hours after chemical dosing on a 96-well plate.LTEA_HepaRG_MMP10 is one of 102 assay component(s) measured in the LTEA HepaRG cell culture assay. It is a marker of Fibrosis.Data from the assay component LTEA_HepaRG_MMP10 was analyzed into 1 endpoint. This assay endpoint, LTEA_HepaRG_MMP10, was analyzed with bidirectional fitting relative to DMSO as the negative control and baseline of activity. Using a type of inducible reporter, measures of mRNA induction for gain or loss-of-signal activity can be used to understand regulation of transcription factor activity. To generalize the intended target to other relatable targets, this assay endpoint is annotated to the protease intended target family, where the subfamily is matrix metalloproteinase.
A total of 1060 chemcials from the ToxCast library were tested in eight-point concentration-response experiments. Cell culture and cytotoxicity assays were conducted at Thermo Fisher Scientific's Custom Services facility (Madison, WI). A single lot of human HepaRG cells (Thermo Fisher Scientific, Frederick, MD) was used for the cell culture experiments. 96-well format collagen type I coated plates of human HepaRG cells were prepared using established methods. Briefly, cryopreserved HepaRG cells were thawed, plated at a density of approximately 100,000 cells/well in HepaRG Thaw, Plate, and General Purpose media (HPRG770, Thermo Fisher Scientific), and incubated for 48 hours. 0.5% DMSO was selected as vehicle control to balance the requisite need of DMSO in HepaRG cultures to maintain differentiation (for example, baseline metabolism, proportions of hepatocytes vs. cholangiocytes), while enabling further hepatic receptor pathway activation (for example, PXR and CAR) in response to chemical exposure. 48 hours after plating, the culture medium was replaced with HepaRG Serum-Free Incudtion Media. Cells were exposed to each test chemical in duplicate and maintained in CO2 incubators for another 48 hours. Chemical plates were thawed to room temperature and 200x concentrations of treatment groups were prepared. 8-point conentration-reponse curves were made with the highest exposure at 100 uM, followed by half-log dilutions, all in 0.5% DMSO. Each test plate contained variouse controls, induction positive controls (1mM phenobarbital), cytotoxicity positive controls ([…] aflatoxin B1), vehicle controls (0.5% DMSO), and total lysis controls (0.5% DMSO). Cell morphology images were taken using an Essen IncuCyte FLR automated microscope, with six 96-well plates imaged in about 24 minutes. Images were captured and exported and JPEG files. Spent culture media was transfered to black-well plates for the LDH assay, and remaining media was sorted at -80 C for later use. Cells were treated with RLT buffer and frozen until shipped for gene expression analysis. Total RNA was isolated from the cell suspension in 75 uL of Buffer RLT (Qiagen, Germantown, MD 20874) by Quintiles/Expression Analysis (Durham, NC) using a custom isolation procedure. Total RNA from each plate well was transferred to a preamplification plate. Fluidigm's 96.96 Dynamic ArrayTM (Fluidigm, Amsterdam, the Netherlands) technology was used for gene expression analyses by quantitative reverse transcription polymerase chain reaction (qRT-PCR, performed by Quintiles/Expression Analysis, Durham, NC)89. Standard TaqManTM Assays (Applied Biosystems/ThermoFisher Scientific, Foster City, CA) were used to assess the expression of 93 genes selected based on their selectivity and sensitivity to important hepatic receptors known to be modulated by environmental chemicals; importance in human hepatocyte functionality; and hepatotoxicity. […]

SMILES	AC50	outcome
FC(F)C(F)(F)OCC(Cn1cncn1)c1ccc(Cl)cc1Cl (stereo not given)	49.8 µM (active)	
C#CCC1=C(C)C(OC(=O)C2C(C=C(C)C)C2(C)C)CC1=O (stereo not given)		inactive
O=c1ccc(=O)[nH][nH]1		inactive
CCCOc1nn(C(=O)NS(=O)(=O)c2ccccc2C(=O)OC)c(=O)n1C		inactive
COc1cccc(C(=O)NN(C(=O)c2cc(C)cc(C)c2)C(C)(C)C)c1C		inactive
C=C(C)[C@H]1Cc2c(ccc3c2O[C@@H]2COc4cc(OC)c(OC)cc4[C@@H]2C3=O)O1	17.7 µM (active)	
Cc1cc(C2CC2)nc(Nc2ccccc2)n1		inactive
CCCCOC(=O)c1ccccc1C(=O)O		inactive
CCNc1nc(Cl)nc(NC(C)(C)C#N)n1		inactive
CC(Oc1cccc(Cl)c1)C(=O)O (stereo not given)		inactive
CC(COc1ccc(Oc2ccccc2)cc1)Oc1ccccn1 (stereo not given)		inactive
COP(=O)(OC)SCn1c(=O)oc2cc(Cl)cnc21		inactive
COP(=O)(OC)C(O)C(Cl)(Cl)Cl (stereo not given)		inactive
CNC(=O)Oc1cccc2c1OC(C)(C)O2		inactive
CCOP(=S)(OCC)Oc1ccc2c(C)c(Cl)c(=O)oc2c1		inactive
CN(C)[C@@H]1C(=O)C(C(N)=O)=C(O)[C@@]2(O)C(=O)C3=C(O)c4c(O)cccc4[C@@](C)(O)[C@H]3[C@H](O)[C@@H]12		inactive
CCc1cccc(C)c1N(C(=O)CCl)C(C)COC (stereo not given)		inactive
Nc1c(Cl)cc([N+](=O)[O-])cc1Cl		inactive
CCCSP(=O)(OCC)Oc1ccc(Br)cc1Cl (stereo not given)		inactive
CNC(=O)ON=C(SC)C(=O)N(C)C		inactive

SMILES	AC50	outcome
CON=C(C(=O)OC)c1ccccc1CON=C(C)c1cccc(C(F)(F)F)c1		inactive
CC(C)=CC1C(C(=O)OCN2C(=O)C3=C(CCCC3)C2=O)C1(C)C (stereo not given)		inactive
CCOP(=S)(Oc1cnc(C(C)(C)C)nc1)OC(C)C (stereo not given)		inactive
CCCCOC(=O)[C@@H](C)Oc1ccc(Oc2ccc(C#N)cc2F)cc1		inactive
CNc1cnn(-c2cccc(C(F)(F)F)c2)c(=O)c1Cl		inactive
CC1=NNC(=O)N(/N=C/c2cccnc2)C1		inactive
CCCCSP(=O)(SCCCC)SCCCC		inactive
CNC(=O)ON=C(C)SC		inactive
CCOP(=O)(NC(C)C)Oc1ccc(SC)c(C)c1 (stereo not given)		inactive
CC[C@H](C)[C@H]1O[C@]2(C=C[C@@H]1C)C[C@@H]1C[C@@H](C/C=C(\C)[C@@H](O[C@H]3C[C@H](OC)[C@@H](O[C@H]4C[C@H](OC)[C@@H](NC)[C@H](C)O4)[C@H](C)O3)[C@@H](C)/C=C/C=C3\CO[C@@H]4[C@H](O)C(C)=C[C@@H](C(=O)O1)[C@]34O)O2	29.4 µM (active)	
CC1(C(=O)Nc2ccc(O)c(Cl)c2Cl)CCCCC1		inactive
COc1cc(OC)nc(Sc2cccc(Cl)c2C(=O)O)n1		inactive
CCC(=O)Nc1ccc(Cl)c(Cl)c1		inactive
C[N+]1(C)CCCCC1		inactive
CSc1nnc(C(C)(C)C)c(=O)n1N		inactive
CC(C)N(C(=O)SCC(Cl)=C(Cl)Cl)C(C)C		inactive
CC(=NC#N)N(C)Cc1ccc(Cl)nc1		inactive
CCc1cnc(C2=NC(C)(C(C)C)C(=O)N2)c(C(=O)O)c1 (stereo not given)		inactive
S=C1NCCN1		inactive
CCOC(=O)CC(SP(=O)(OC)OC)C(=O)OCC (stereo not given)		inactive
